# RAD52 inh: inhibitors of human RAD52 DNA annealing; inhibition, % at 18.7 µM; P43351; recombinant RAD52 DNA annealing, FRET fluorescence; 360,000 compounds, 0.46% hits;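 active means every replicate showing at least 50% inhibition; inconclusive means mean inhibition at least 50% but not in every replicate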
# CASP6 VEID inh: blocks human caspase-6 cleavage activity. inhibition, % at 12.5 µM. purified caspase-6, Z-VEID-R110 cleavage fluorescence. AID 686996. 350,000 compounds, 0.53% hits;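 active means mean inhibition across replicates at least about 35%, with every replicate also reaching that limit, limit read from the data; inconclusive means only one of the two criteria met; inactive means neither criterion met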;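 further: 0% = median of neutral control wells and 100% = no fluorescence left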
# NSD2 inh: NSD2 (human) methyltransferase inhibition; inhibition, % at 12.5 µM; O96028; NSD2 peptide methylation, AlphaScreen, 120 min; 310,000 compounds, 0.54% hits; in the data active means inhibition above about 50%
# rRNA inh HTS: inhibitors of bacterial rRNA selective over humanized ribosomes; E. coli WT GFP vs humanized-ribosome RFP mutants, fluorescence, 24 h; active compounds read low; DMSO median 0, no signal -100; 350,000 compounds, 1.6% hits; GFP signal change (wild-type ribosome), % (concentration not given with the values);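 active means significant combined selectivity score with lowered wild-type GFP, culture density cut under 30%, mutant RFP and density less affected; inactive means any of these conditions unmet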
# MLL AF4-AF9 inh: blocks AF4 peptide binding to human AF9. 350,000 compounds, 0.47% hits. AlphaScreen, biotin-AF4 peptide binding to FLAG-AF9. P42568. inhibition, % at 10 µM;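 active means every replicate reaching a set inhibition limit, whatever the replicate mean, cut at about 25% in these data; inconclusive means mean inhibition reaches that limit but some replicates miss it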;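 further: 0% = plate neutral control median and 100% = total signal loss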
# * = called active by the depositor; ? = inconclusive; / = no result shown. The list is not random: actives were taken first. Their share in the collection is about 2.5%.
SMILES,RAD52 inh,CASP6 VEID inh,NSD2 inh,rRNA inh HTS,MLL AF4-AF9 inh
CCOc1ccc(OCCSc2nc3ccccc3[nH]2)cc1,-22,-3,0,-28*,3
CCCCCCCCn1ccc(=N)cc1,-6,-1,-1,8,-3
C[C@@H]1CCCCO[C@@H](CN(C)C(=O)c2ccccc2)[C@H](C)CN([C@@H](C)CO)C(=O)c2cc(NS(=O)(=O)c3ccc(F)cc3)ccc2O1,-1,1,/,-7,0
COc1cccc2cc(C(=O)C3=C(O)C(=O)N(c4cc(C)on4)C3c3cccs3)oc12 (centres undefined),-55,12,8,-26*,4
C[C@H](CO)N1C[C@H](C)[C@@H](CN(C)C(=O)c2ccncc2)Oc2ncc(C#CC3CC3)cc2C1=O,/,/,/,4,/
COc1ccccc1CN1C[C@@H]2N[C@H](C1)C2c1ccc(/C=C/c2ccccc2)cc1 (some centres undefined),68*,1,/,-57,30*
CCCC(=O)N1CC2(CCN(Cc3cccnc3)CC2)c2c([nH]c3cc(OC)ccc23)[C@@H]1CO,/,/,/,-2,6
C[C@@H]1CN(C)C(=O)c2cccc(NS(C)(=O)=O)c2O[C@H]1CN(C)S(C)(=O)=O,/,/,/,3,/
Cc1cc(Cl)ccc1OCCCC(=O)N1CCCCC1,/,/,-3,/,/
O=C(Nc1cccnc1)c1cc(Br)c(Br)s1,1,4,1,2,-1
COc1ccc2c3c([nH]c2c1)[C@@H](CO)N(C(=O)NC(C)C)CC31CCN(Cc2ccccc2)CC1,/,/,/,-3,13
NC(=O)c1cc([N+](=O)[O-])ccc1Nc1ccccc1,-142,-3,/,12,1
COCCOC(=O)N1C(=O)[C@@]2(c3ccccc31)[C@H](c1ccc(OCCO)cc1)N1[C@H](c3ccccc3)[C@H](c3ccccc3)OC(=O)[C@H]1[C@@H]2C(=O)N1CCN(c2ncccn2)CC1,-6,-2,/,/,-1
CCOC(=O)c1cnc2ccccc2c1NCCO,/,/,0,/,0
CCCC/C(O)=C1\C(=O)CCCC1=NCCc1c(C)[nH]c2ccccc12,-9,1,2,-23*,3
CCOc1cc(N2CCOCC2)c(OCC)cc1NC(=O)C(C)Oc1ccccc1 (centres undefined),-8,4,18,-7,29*
O=C(NC(=S)NN1CCCCC1c1cccnc1)c1ccc(Br)cc1 (centres undefined),-18,-1,-1,/,2
COc1cc(CN2[C@@H]3CNC[C@H]2C3c2ccc(-c3cccc(C)c3)cc2)cc(OC)c1 (some centres undefined),59*,/,/,-10,3
CC(=O)Nc1cccc2c1Cc1ccccc1-2,/,/,0,/,/
CC(=O)N1CCN(c2cc(N3CCCC3)c(F)cc2[N+](=O)[O-])CC1,-23,4,11,-19*,6
CC1CCCC(NC(=O)c2ccc3c(SCC(=O)O)c4c(nc3c2)CCC4)C1C (centres undefined),-4,43*,/,2,2
O=C1NC[C@@H](CCCCN2CCN(CCc3ccc(O)cc3)C(=O)C2=O)N(CCc2ccc(O)cc2)C1=O,-9,40*,/,6,-3
COCCNC(=O)C[C@H]1C=C[C@@H](NC(=O)NC2CCCCC2)[C@@H](CO)O1,1,4,/,1,1
Cc1cccc(-c2nc(NCCCN3CCOCC3)c3ccccc3n2)c1,/,/,-8,/,/
COCC(=O)N[C@H]1CC[C@@H](CC(=O)N2CCCCC2)O[C@@H]1CO,-3,-2,/,0,-4
SMILES,RAD52 inh,CASP6 VEID inh,NSD2 inh,rRNA inh HTS,MLL AF4-AF9 inh
O=C(Nc1cccc(S(=O)(=O)N2CCCCC2)c1)C1CC(=O)N(Cc2ccccc2)C1 (centres undefined),-72,3,1,-24*,0
O=C1NC[C@H](CCCCN2C[C@H](Cc3ccc(O)cc3)N(CCc3ccccc3)C(=O)C2=O)N(CC2CCCCC2)C1=O,-5,9,/,-27*,-22
O=C(/C=C/C(=O)N1CCc2ccccc2C1)N1CCc2ccccc2C1,-41,7,1,-22*,-1
COc1cc2c(cc1OC)CN(C(=O)[C@H]1[C@@H]3C(=O)O[C@@H](c4ccccc4)[C@@H](c4ccccc4)N3[C@@H](c3ccc(O)cc3)[C@]13C(=O)Nc1ccccc13)CC2,9,2,/,/,-2
COCCNC(=S)N(CCc1c(C)[nH]c2ccc(Cl)cc12)Cc1cccs1,-2,0,-1,-22*,4
COc1ccccc1C(=O)Nc1c(C(=O)N(CCN(C)C)Cc2ccco2)oc2ccccc12,-5,2,11,-40*,22
CN(C)CC#Cc1ccc([C@H]2[C@@H](CO)N3CCCCN(CC4CC4)C[C@@H]23)cc1,61*,0,/,-1,18
C[C@H](CO)N1C[C@H](C)[C@H](CN(C)S(=O)(=O)c2cn(C)cn2)Oc2ccc(NC(=O)c3ccncc3)cc2CC1=O,-4,2,/,4,-1
CCOc1c2ccc(C(=O)NCc3ccc(C)cc3)cc2nn1CC,-18,0,/,-11,-6
Cc1cc(SCc2ccccc2)nc(=O)[nH]1,/,/,1,/,/
O=c1c(O)c(-c2ccccc2)oc2cc(O)cc(O)c12,-7,1,/,/,1
CN(C)CC#Cc1ccc([C@H]2[C@H](CO)N3CCCCN(CC4CCOCC4)C[C@@H]23)cc1,54*,0,/,6,12
Nc1ccc2c(c1)Cc1cc(N)c(Cl)cc1-2,-7,-2,4,-31*,19
COc1ccc(/C=C/C(=O)Nc2ccccc2)cc1S(=O)(=O)N1CCOCC1,5,-2,-4,-18*,12
O=[N+]([O-])c1ccc(CC(Cl)c2ccccn2)cc1 (centres undefined),-7,1,0,-24*,0
COc1cc(Br)c(CNc2cc(C)ccc2C)cc1OC,-14,2,/,-24*,6
O=C(COC(=O)C12CC3CC(CC(O)(C3)C1)C2)NCCc1ccc(Cl)cc1,4,1,0,-20*,0
O=C(Nc1cscc1S(=O)(=O)c1ccccc1)c1ccccc1Cl,-16,1,-1,-22*,0
C[C@H]1CN([C@@H](C)CO)C(=O)c2cc(/C=C/c3ccccc3)cnc2O[C@@H]1CN(C)Cc1ccccc1F,-12,-2,/,-41,25
O=C(CCc1ccccc1)c1nnc(-c2ccccc2)o1,-12,-1,1,-23*,0
CS(=O)(=O)N1C[C@H](O)COC[C@H]2O[C@@H](CC(=O)NCc3ccccc3)CC[C@@H]21,2,1,/,3,-1
O=C(CC(=O)c1cccs1)c1ccncc1,-15,2,-1,-22*,7
COc1ccccc1-c1ccc(SCc2ccccc2F)nn1,-17,0,-4,-36*,1
C[C@@H]1CCCCO[C@@H](CN(C)C(=O)Nc2ccc(F)cc2)[C@H](C)CN([C@H](C)CO)C(=O)c2cc(NC(=O)Nc3ccccc3)ccc2O1,-2,-5,/,1,-2
Cc1ccc(S(=O)(=O)N/N=C\c2ccc(C)o2)cc1,-16,41*,3,3,-46
CN1CCC(NC(=O)c2cccc(Oc3ccccc3)c2)CC1,-6,-10,2,6,0
O=C(N/C(=C/c1ccc(Br)cc1)C(=O)N1CCCC1)c1ccccc1F,3,3,0,/,3
COc1ccc(-c2cc(C(=O)Nc3ccc(S(=O)(=O)Nc4onc(C)c4C)cc3)c3ccccc3n2)cc1,-35,8,25,-18*,12

# Compound activity (PubChem)
